Source: PubChem BioAssay (Broad Institute)
CaV13 ICDI inh: Primary screen for inhibitors of IQ motif and Ca2+-dependent inactivation inhibitor domain binding in CACNA1D, Förster resonance energy transfer in living cells, …; 0.098% of 340,000 active; inhibition, % at 12.3 µM; HEK cells, CFP/YFP FRET ICDI-IQ, plate reader, 10 min; percent FRET-ratio fall versus neutral wells;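 active = mean replicate inhibition of at least 30% and at least 1% of replicates passing that level; inconclusive = only one of the two criteria is met; inactive = neither criterion is met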;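 also: 0% = median of the neutral control wells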
Ecoli rRNA inh: inhibits bacterial ribosomal RNA function over humanized ribosomes. E. coli WT GFP vs humanized-ribosome RFP mutants, fluorescence, 24 h; active compounds read low; DMSO median 0, no signal -100. GFP signal change (wild-type ribosome), % (no concentration beside the values). AID 720706. 1.6% of 350,000 active;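 active = significant combined selectivity score with lowered wild-type GFP, culture density cut under 30%, mutant RFP and density less affected; inactive = any of these conditions unmet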
INS-1E GSIS act: primary screen for activators of insulin secretion dependent on glucose, INS-1E cells, GLuc reporter luminescence. 0.61% of 370,000 active. INS-1E GLuc reporter insulin secretion, 2-3 h. activation, % at 16.6 µM;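 active = lowest replicate activation of at least 40%, so every replicate reaches that level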;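 also: 0% = median of neutral control wells and 100% = median of IBMX positive control wells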
DENV2 CPE: inhibitors of DENV2 cytopathic effect; DENV2-infected cells, cytopathic effect rescue, plate reader; CPE inhibition, % at 9.99 µM; 1.7% of 350,000 active; AID 651640; in the data active = CPE inhibition above about 20%, passing the limit was not always enough; inconclusive = no clear call, values can overlap the other calls; tested in BHK-21 cells;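 also: 0% = median of neutral control wells and 100% = median of positive control wells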
ERAP1 HTS inh: blocks human ERAP1 aminopeptidase activity. Q9NZ08. recombinant ERAP1, Leu-AMC fluorescence, 60 min. inhibition, % at 10.7 µM. 0.15% of 340,000 active. AID 652197;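 active = mean replicate inhibition of at least 30%, or all replicates individually reaching that 30% level; inactive = mean below 30% and not every replicate reaching it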;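 also: 0% = neutral control wells and 100% = L-leucinethiol positive control wells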
Target sequence (Q9NZ08 whole entry, looked up): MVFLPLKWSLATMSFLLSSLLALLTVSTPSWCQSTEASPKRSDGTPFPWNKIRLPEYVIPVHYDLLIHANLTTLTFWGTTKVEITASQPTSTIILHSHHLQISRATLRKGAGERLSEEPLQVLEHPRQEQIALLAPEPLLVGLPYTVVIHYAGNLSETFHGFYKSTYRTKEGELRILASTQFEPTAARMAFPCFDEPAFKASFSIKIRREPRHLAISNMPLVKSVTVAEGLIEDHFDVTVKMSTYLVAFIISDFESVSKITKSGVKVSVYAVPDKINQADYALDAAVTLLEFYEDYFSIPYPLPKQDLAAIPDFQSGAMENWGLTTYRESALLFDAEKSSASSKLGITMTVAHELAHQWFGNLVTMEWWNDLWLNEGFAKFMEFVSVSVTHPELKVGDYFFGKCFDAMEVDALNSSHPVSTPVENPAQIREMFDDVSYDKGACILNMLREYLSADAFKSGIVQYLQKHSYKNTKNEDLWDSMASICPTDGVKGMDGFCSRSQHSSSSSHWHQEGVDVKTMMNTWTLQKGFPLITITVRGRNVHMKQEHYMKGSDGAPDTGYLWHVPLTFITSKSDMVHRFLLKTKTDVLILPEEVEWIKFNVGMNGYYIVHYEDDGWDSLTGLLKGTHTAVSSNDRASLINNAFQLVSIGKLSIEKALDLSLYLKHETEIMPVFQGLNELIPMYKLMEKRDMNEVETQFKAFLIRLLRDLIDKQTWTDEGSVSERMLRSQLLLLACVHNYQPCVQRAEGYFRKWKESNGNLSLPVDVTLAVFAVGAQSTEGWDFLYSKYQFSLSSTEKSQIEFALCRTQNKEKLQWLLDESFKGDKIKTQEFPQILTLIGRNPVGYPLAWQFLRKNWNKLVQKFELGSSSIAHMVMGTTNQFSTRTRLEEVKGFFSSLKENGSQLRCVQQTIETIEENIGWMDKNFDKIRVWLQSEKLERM
PGC1a acetyl inh: PGC1a acetylation modulation, inhibitor mode | U2OS PGC1a acetylation, AlphaScreen anti-acetyl-lysine; with virally co-expressed GCN5 acetyltransferase | inhibition, % at 15.6 µM | 0.17% of 350,000 active;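 active = every replicate shows inhibition of at least 40%; inconclusive = mean inhibition at least 40% but some replicate below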;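 also: 0% = neutral control wells and 100% = positive control wells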
Numbers without * were called inactive; ? = inconclusive; / = not tested or not shown; ! = not confirmed by another sample. This is a sample that favours compounds with a hit; in the whole collection about 3.2% have one here.

SMILES	CaV13 ICDI inh	Ecoli rRNA inh	INS-1E GSIS act	DENV2 CPE	ERAP1 HTS inh	PGC1a acetyl inh
CC(C)(C)NC[C@@H](O)COc1cccc2c1CCCC2=O	-4.8	10.8	11.4	30.9*	-0.6	/
C[C@H](CO)N1C[C@H](C)[C@H](CN(C)Cc2ccc(C(F)(F)F)cc2)Oc2ccc(NC(=O)Nc3cccc4ccccc34)cc2CC1=O	/	9.0	-16.1	42.2*	1.4	-6.2
CCCCC(CC)C1OCC(C[N+]2(C)CCOCC2)O1 (stereo not drawn)	-3.0	6.7	0.4	16.3	83.1*	-0.2
Cc1ccc(S(=O)(=O)N2C[C@@H](O)COC[C@H]3O[C@@H](CC(=O)N[C@H]4CCN(Cc5ccccc5)C4)CC[C@@H]32)cc1	/	4.1	2.4	-7.5	-0.4	-1.1
COC(=O)c1ccc([C@H]2CC(=O)O2)cc1	-0.2	14.6	-15.3	76.0*	-1.3	-18.4
C[C@H]1CN([C@@H](C)CO)C(=O)c2cc(NS(=O)(=O)c3cccs3)ccc2O[C@H]1CN(C)C(=O)NC1CCCCC1	/	0.0	-4.1	?	-4.0	6.8
C[C@H]1CCCCO[C@H](CN(C)Cc2ccncc2)[C@@H](C)CN([C@@H](C)CO)C(=O)c2cc(NS(=O)(=O)c3ccccc3)ccc2O1	-0.9	0.8	-5.6	8.8	-0.9	72.8*!
Cc1ccc(N=Nc2cc(C)ccc2N)cc1	-2.1	-52.8*	-45.9	-3.6	3.5	2.3
COc1ccccc1S(=O)(=O)N1[C@@H]2CNC[C@H]1C2c1ccc(/C=C/c2ccccc2)cc1 (stereo partly drawn)	/	-55.2	-1.8	-1.8	-0.5	-10.8
COCC(=O)N1C[C@@H]2[C@H](c3ccccc31)[C@H](CO)N2C(=O)c1ccncc1	/	-1.0	0.3	0.3	1.3	4.2
N#CC(Sc1ccccn1)c1ccc(Cl)cc1Cl (stereo not drawn)	-3.4	-20.9*	-1.4	1.7	-0.9	/
CCC(CC)NC(=O)c1ccccc1Oc1ccccc1	0.0	/	53.2*	/	/	-6.0
C[C@@H]1CN([C@@H](C)CO)C(=O)c2cc(C3=CCCC3)cnc2O[C@@H]1CN(C)C(=O)C1CC1	/	6.3	18.8	/	/	4.8
COc1ccc(CN(C)C[C@@H]2OCCCC[C@H](C)Oc3ccc(NS(=O)(=O)c4ccc(Cl)cc4)cc3C(=O)N([C@@H](C)CO)C[C@H]2C)cc1	/	-9.3	-36.4	31.0*	-5.0	-11.4
O=C(C[C@@H]1CC[C@H]2[C@@H](COC[C@H](O)CN2C(=O)c2ccccc2)O1)Nc1ccccc1	/	0.1	0.2	-1.8	/	-4.2
CCCCc1c(-c2ccccc2OC)ncn1CCc1ccccc1Cl	-9.4	-32.1	8.0	32.0*	14.4	/
COc1ccccc1CN(C)C[C@H]1OCc2cn(nn2)CCCC(=O)N([C@H](C)CO)C[C@H]1C	/	-1.6	8.4	-0.4	3.1	0.2
C[C@H](CO)N1C[C@H](C)[C@H](CN(C)Cc2cccc(C(F)(F)F)c2)Oc2ncc(-c3ccc(F)cc3)cc2C1=O	/	-9.0	-4.8	5.9	1.0	-2.2
O=C(O)c1ccc(OCC(O)Cn2c3ccccc3c3ccccc32)cc1 (stereo not drawn)	-3.0	-46.0*	-31.2	4.3	-0.8	-1.7
Cc1ccc(S(=O)(=O)Nc2cccc3c2O[C@H](CN(C)C(=O)Nc2ccc(F)cc2)[C@H](C)CN([C@H](C)CO)C3=O)cc1	/	0.3	-17.9	10.7	-0.9	1.0
CCC(=O)N1CC2(C1)[C@@H](c1ccccc1)[C@H](CO)N2C(=O)NC(C)C	/	1.3	5.2	-0.4	-7.0	/
CCC(=O)Nc1ccc2c(c1)OC[C@H](C)N(C(=O)CC)C[C@H](C)[C@@H](OC)CN(C)C2=O	/	2.0	-0.1	35.3*	2.1	-7.6
O=C(C[C@@H]1CC[C@@H](NC(=O)C2CCOCC2)[C@H](CO)O1)NCc1ccncc1	/	4.5	7.7	-5.2	1.2	3.9
CCCNC(=O)N1C[C@H]2[C@@H](c3ccccc31)[C@@H](CO)N2C(=O)CN1CCOCC1	/	1.4	3.4	/	/	-8.5
CCOC(=O)c1c(C)[nH]c(C(=O)Nc2ccc(NC(C)=O)cc2)c1C	7.2	-26.7*	5.1	-1.6	-0.2	1.3
SMILES	CaV13 ICDI inh	Ecoli rRNA inh	INS-1E GSIS act	DENV2 CPE	ERAP1 HTS inh	PGC1a acetyl inh
CCN(CC)c1ccc(/C=N/NC(=O)c2ccoc2C)c(O)c1	-2.4	-34.2*	-20.6	-1.1	-8.6	23.7
Cc1nc(C(=O)NNC(=O)c2cccc(Cl)c2)c(C(F)(F)F)o1	-5.4	-27.2*	5.7	0.4	3.2	2.2
COc1ccc2c3c([nH]c2c1)[C@H](CO)N(Cc1cccnc1)CC31CCN(C(=O)c2cccnc2)CC1	/	4.6	10.3	-2.1	3.7	/
COc1ccc(NC(=O)CCN(c2ccc(OC)cc2)S(=O)(=O)c2ccc(C)c(C)c2)cc1	-15.6	-26.6*	-16.2	-5.7	0.2	/
CCN1CCN(c2ccc(NC(=O)c3ccc([N+](=O)[O-])o3)cc2Cl)CC1	-0.4	-37.7*	-15.6	-1.2	-1.2	/
Cc1ccccc1-n1cc(-c2ccc(Br)cc2)nc1SCC(N)=O	-20.4	-41.3*	/	-4.5	/	-21.8
C[C@H](CO)N1C[C@H](C)[C@H](CN(C)S(=O)(=O)c2cccs2)Oc2ccc(NS(=O)(=O)c3ccc(Cl)cc3)cc2C1=O	/	-0.1	-13.8	-3.7	-2.3	-8.5
Cc1ccc(/C=N/Nc2nnc(Cl)c3ccccc23)cc1	-0.2	-11.3	8.6	-5.4	6.2	-5.5
Cc1nc(C(=O)NNC(=O)c2ccccc2Cl)c(C(F)(F)F)o1	-4.1	-2.0	5.0	0.9	4.4	-3.9
COc1cccc(C(=O)Nc2ccc3c(c2)C(=O)N(C)[C@@H]2CC[C@@H](CC(=O)NCc4ccccc4F)O[C@@H]2CO3)c1	/	-5.2	-16.7	-4.9	-0.9	-8.5
C/C(=N\Nc1cc(-c2ccccc2)nc(-c2ccccc2)n1)c1ccc(O)c(C)c1	-5.0	-1.9	/	6.5	0.5	/
COc1ccc(NC(=O)N[C@H]2CC[C@@H](CCn3cc(-c4ccc(OC)cc4)nn3)O[C@H]2CO)cc1	/	-4.6	-1.2	-2.5	-0.6	-1.2
O=C(c1ccccc1NS(=O)(=O)c1ccccc1[N+](=O)[O-])N1CCOCC1	-18.6	/	-6.3	/	/	0.5
CCOc1cc(C(=O)OCC(=O)Nc2cc(C)on2)ccc1OCC(C)C	4.8	-0.1	-7.2	-6.1	0.9	/
O=C(N[C@@H]1CC[C@H](CC(=O)N2CCN(c3ccccc3)CC2)O[C@@H]1CO)c1ccccc1	/	2.0	16.8	0.9	-2.8	12.4
C#CCN(C[C@@H]1[C@@H](OC(=O)NCC2CCCCC2)[C@@H](OC(=O)NCC2CCCCC2)Cn2c(=O)ccc(=O)n21)S(=O)(=O)c1ccc(C)cc1	-3.4	2.8	-27.6	/	2.7	91.4*
